Where “and” joins values, the source holds several entries; their conditions need not be identical. Identical values can stand only once. Results filed as inconclusive are left out. Some structures have more than one record in an assay (separate samples or runs), and their calls can disagree. Calls of active or inactive are those of the source. Unless noted, calls follow the shape of the dose curve; as a rule, active = well fitted curve in the direction sought with a large enough effect in the repeat runs; inconclusive = weak or mixed curves; inactive = no such curve, though single readings can be large; an effect the other way counts as inactive or inconclusive. Starred links: 1 amine or outer side, 2 acyl side, 3 side chain; linkers in the order of their positions; H or OH if unused. Positions of bridges follow the written chain, without caps; N, C: chain ends. Non-standard residues stand in square brackets, D forms with d. Residues, ends and D or L forms follow the SMILES beside them. Chains are numbered I, II in the order given. Actinocin(9to1) = Cc1c2oc3c(C)ccc(C(=O)[*:1])c3nc-2c(C(=O)[*:2])c(N)c1=O; NMeV = CN[C@H](C(=O)O)C(C)C; Sar = CNCC(=O)O

These results are taken from PubChem BioAssay (Tox21).

Test [1] addresses Peroxisome proliferator-activated receptor delta (Homo sapiens) (UniProt Q03181). The experiment in a line: qHTS assay to identify small molecule agonists of the peroxisome proliferator-activated receptor delta (PPARd) signaling pathway (AID 743212; calls by dose curve). In a few lines:
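A PPARd-bla HEK293H line with beta-lactamase under an Upstream Activator Sequence is treated with compounds at 37 C. Substrate loading for 2 h at room temperature precedes the fluorescence measurement.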

A short description of test [2]: qHTS assay to identify small molecule antagonists of the peroxisome proliferator-activated receptor delta (PPARd) signaling pathway - cell viability counter screen (AID 743213). Also: nearly all actives have a fitted effect of over 50% in size. Also: potency is read from the fitted curve at half-maximal effect. A digest of the protocol: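 HEK293H PPARd UAS-bla cells, 5 h pre-incubation, compound + L165041 300 nM final, 17 h 37 C; B/G FRET substrate 2 h RT; then CellTiter-Glo 30 min RT, luminescence.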
Background: qHTS replaces the single test concentration by a dilution series.

Test [3] is described as follows: qHTS assay to identify small molecule agonists of the farnesoid-X-receptor (FXR) signaling pathway - cell viability counter screen (AID 743218). Also: nearly all actives have a fitted effect of over 45% in size. Also: potency is read from the fitted curve at half-maximal effect. A digest of the protocol:
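Parallel cytotoxicity test: compound-treated (16 h, 37 C) HEK 293T FXR-bla reporter cells were lysed with CellTiter-Glo and luminescence recorded.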

Test [4] in a line: qHTS assay to identify small molecule antagonists of the farnesoid-X-receptor (FXR) signaling pathway - cell viability counter screen (AID 743221; active = well fitted cell-killing curve with a large enough effect in the repeat runs, not every such curve was filed as active; also: nearly all actives have a fitted effect of over 50% in size; also: potency is read from the fitted curve at half-maximal effect). In a few lines: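 GeneBLAzer FXR-UAS-bla HEK 293T cells, compound plus chenodeoxycholic acid (50 uM final), 16 h at 37 C. CellTiter-Glo added to the same wells after the beta-lactamase read; luminescence read after 30 min at room temperature as viability.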

In test [5] the target is Vitamin D3 receptor (Homo sapiens) (UniProt P11473). Kind of test: qHTS assay to identify small molecule antagonists of the vitamin D receptor (VDR) signaling pathway (AID 743223; active = well fitted inhibition curve with a large enough effect in the signal ratio in the repeat runs, not every such curve was filed as active; the % refers to the signal ratio; also: potency is read from the fitted curve at half-maximal effect). A digest of the protocol: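 VDR-bla cells were treated with compound plus 3 nM final 1alpha,25-dihydroxyvitamin D3 for 16 h at 37C. Beta-lactamase reporter read by B/G FRET substrate fluorescence after 2 h at room temperature. qHTS format.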

Test [6] in a line: qHTS assay to identify small molecule agonists of the vitamin D receptor (VDR) signaling pathway - cell viability counter screen (AID 743224). Also: nearly all actives have a fitted effect of over 50% in size. Also: potency is read from the fitted curve at half-maximal effect. A digest of the protocol: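 Plated VDR-bla cells (4 h, 37C) received compound, incubated 16 h, then LiveBLAzer substrate 2 h RT; CellTiter-Glo added afterwards, luminescence read at 30 min.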
Test [7] in a line: qHTS assay to identify small molecule agonists of the endoplasmic reticulum stress response signaling pathway - cell viability counter screen (AID 1159517; calls by dose curve; also: nearly all actives have a fitted effect of over 50% in size; also: potency is read from the fitted curve at half-maximal effect). In a few lines:
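CellTiter-Glo was added to wells already read for beta-lactamase FRET, and luminescence was recorded 30 min later. Cells: ESRE-bla HeLa, 1,500 per well, compound exposure 5 hr at 37 C.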

A short description of test [8]: qHTS assay to identify small molecule antagonists of the retinoid-related orphan receptor gamma (ROR-gamma) signaling pathway - cell viability counter screen (AID 1159520). Also: nearly all actives have a fitted effect of over 50% in size. Also: potency is read from the fitted curve at half-maximal effect. A digest of the protocol: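 Tet-on ROR gamma CHO cells (1,000/well) were plated 4 hr, given compounds in DMSO for 2 hr at 37 C, then induced with 1 uM final doxycycline for 16 hr. Viability was read as ATP by CellTiter-Glo luminescence after 30 min.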

For test [9], the target named is Nuclear receptor ROR-gamma (Homo sapiens) (UniProt P51449). The experiment in a line: qHTS assay to identify small molecule antagonists of the retinoid-related orphan receptor gamma (ROR-gamma) signaling pathway (AID 1159521; also: nearly all actives have a fitted effect of over 50% in size; also: potency is read from the fitted curve at half-maximal effect). A digest of the protocol: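 Tet-on ROR-gamma CHO cells with ROR response element-luciferase reporter; compounds added 2 hr before 1 uM doxycycline induction, then 16 hr at 37 C. Antagonism scored as decreased ONE-Glo luminescence.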

A short description of test [10]: qHTS assay to identify small molecule agonists of the AP-1 signaling pathway - cell viability counter screen (AID 1159525; calls by dose curve; also: nearly all actives have a fitted effect of over 55% in size; also: potency is read from the fitted curve at half-maximal effect). In a few lines:
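ME-180 AP-1-bla, 2500 cells/well, Opti-MEM + 0.5% dialyzed FBS; overnight 37 °C; cpd 15-pt titration, 5 h 37 °C; CellTiter-Glo 30 min RT; luminescence read; normalised to TOAB and DMSO controls.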

Test [11] can be described thus: qHTS assay to identify small molecule agonists of the RXR signaling pathway - cell viability counter screen (AID 1159529). Also: nearly all actives have a fitted effect of over 50% in size. Also: potency is read from the fitted curve at half-maximal effect. In a few lines:
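RXR-alpha-UAS-bla HEK 293T cells in medium with 2% charcoal-stripped FBS were pre-incubated 5 hr, then compound-treated 16 hr at 37 C. Viability was read by CellTiter-Glo luminescence in the same wells as the beta-lactamase assay, with tetraoctyl ammonium bromide as positive control.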

Test [12] deals with Peroxisome proliferator-activated receptor delta (Homo sapiens) (UniProt Q03181). The experiment in a line: qHTS assay to identify small molecule antagonists of the peroxisome proliferator-activated receptor delta (PPARd) signaling pathway (AID 743215; active = well fitted inhibition curve with a large enough effect in the signal ratio in the repeat runs, not every such curve was filed as active; the % refers to the signal ratio;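 also: cells stimulated with agonist L165041 at 300 nM final during compound exposure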; also: potency is read from the fitted curve at half-maximal effect). In a few lines:
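HEK293H UAS-bla, PPARd; agonist L165041 300 nM final with cpd in DMSO; 37 C 17 h; FRET substrate, RT 2 h; fluorescence intensity.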

Test [13] has as its target Bile acid receptor (Homo sapiens) (UniProt Q96RI1). The experiment in a line: qHTS assay to identify small molecule agonists of the farnesoid-X-receptor (FXR) signaling pathway (AID 743220; active = well fitted activation curve with a large enough effect in the signal ratio in the repeat runs, not every such curve was filed as active; the % refers to the signal ratio). A digest of the protocol:
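Beta-lactamase reporter under UAS control in GeneBLAzer FXR HEK 293T cells (5000/well) measured with LiveBLAzer FRET substrate after 2 h at room temperature. Compound exposure lasted 16 h at 37C.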

For test [14], the target named is Vitamin D3 receptor (Homo sapiens) (UniProt P11473). Kind of test: qHTS assay to identify small molecule agonists of the vitamin D receptor (VDR) signaling pathway (AID 743222; calls by dose curve). A digest of the protocol: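 In VDR-bla cells, compound-induced beta-lactamase expression is quantified by FRET substrate fluorescence. Treatment lasts 16 h at 37C; substrate develops 2 h at room temperature.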

Test [15] is described as follows: qHTS assay to identify small molecule antagonists of the vitamin D receptor (VDR) signaling pathway - cell viability counter screen (AID 743225). Also: nearly all actives have a fitted effect of over 50% in size. Also: potency is read from the fitted curve at half-maximal effect. In a few lines:
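VDR-UAS-bla HEK 293T cells were plated and incubated 4 h at 37C, then dosed with compound plus 3 nM (final) 1-alpha,25-dihydroxyvitamin D3 for 16 h. After the 2 h beta-lactamase read, viability in the same wells was read as CellTiter-Glo luminescence after 30 min at room temperature.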

A short description of test [16]: qHTS assay to identify small molecule agonists of the endoplasmic reticulum stress response signaling pathway (AID 1159516; active = well fitted activation curve with a large enough effect in the signal ratio in the repeat runs, not every such curve was filed as active; the % refers to the signal ratio). In a few lines:
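An ESRE-bla HeLa cell assay: compounds were pin-transferred from DMSO onto overnight-plated cells and left 5 hr at 37 C. Substrate was then loaded for 2 hr at room temperature before reading fluorescence at 460 nm and 530 nm.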

Test [17] is described as follows: qHTS assay to identify small molecule agonists of the AP-1 signaling pathway (AID 1159526; calls by dose curve).
The target of test [18] is Bile acid receptor (Homo sapiens) (UniProt Q96RI1). The experiment in a line: qHTS assay to identify small molecule antagonists of the farnesoid-X-receptor (FXR) signaling pathway (AID 743217; active = well fitted inhibition curve with a large enough effect in the signal ratio in the repeat runs, not every such curve was filed as active; the % refers to the signal ratio). A digest of the protocol: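 GeneBLAzer FXR-UAS-bla HEK 293T, CDCA-stimulated (50 uM final). Compound treatment 16 h, 37 °C. Detection: beta-lactamase cleavage of B/G FRET substrate, fluorescence.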
Chain of Bile acid receptor (Homo sapiens) (Q96RI1 whole entry, looked up): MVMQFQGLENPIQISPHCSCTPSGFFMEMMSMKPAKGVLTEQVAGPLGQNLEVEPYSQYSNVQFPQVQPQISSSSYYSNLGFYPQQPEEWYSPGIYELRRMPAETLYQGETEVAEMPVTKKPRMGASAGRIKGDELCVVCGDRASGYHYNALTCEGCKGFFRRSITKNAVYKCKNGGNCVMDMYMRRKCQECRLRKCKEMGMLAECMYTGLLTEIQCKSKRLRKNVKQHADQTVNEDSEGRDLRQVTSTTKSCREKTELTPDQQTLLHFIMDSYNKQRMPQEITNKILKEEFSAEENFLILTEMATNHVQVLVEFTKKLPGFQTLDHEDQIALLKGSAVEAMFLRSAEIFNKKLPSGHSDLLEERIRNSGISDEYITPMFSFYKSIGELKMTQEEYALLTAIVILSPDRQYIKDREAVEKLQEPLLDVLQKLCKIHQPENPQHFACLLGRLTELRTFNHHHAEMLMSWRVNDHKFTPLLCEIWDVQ

Chain of Vitamin D3 receptor (Homo sapiens) (P11473 whole entry, looked up): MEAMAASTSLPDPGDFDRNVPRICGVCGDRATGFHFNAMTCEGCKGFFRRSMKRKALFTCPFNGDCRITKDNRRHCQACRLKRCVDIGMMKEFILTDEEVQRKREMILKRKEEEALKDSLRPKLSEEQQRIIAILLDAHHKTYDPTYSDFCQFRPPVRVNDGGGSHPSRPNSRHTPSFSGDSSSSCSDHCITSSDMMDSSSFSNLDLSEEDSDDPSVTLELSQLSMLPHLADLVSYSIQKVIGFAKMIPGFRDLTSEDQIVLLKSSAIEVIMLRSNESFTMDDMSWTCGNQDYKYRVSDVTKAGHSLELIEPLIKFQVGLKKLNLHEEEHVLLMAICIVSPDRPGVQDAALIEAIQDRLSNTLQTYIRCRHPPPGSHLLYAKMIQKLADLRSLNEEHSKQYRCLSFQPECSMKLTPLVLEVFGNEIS
Chain of Peroxisome proliferator-activated receptor delta (Homo sapiens) (Q03181 whole entry, looked up): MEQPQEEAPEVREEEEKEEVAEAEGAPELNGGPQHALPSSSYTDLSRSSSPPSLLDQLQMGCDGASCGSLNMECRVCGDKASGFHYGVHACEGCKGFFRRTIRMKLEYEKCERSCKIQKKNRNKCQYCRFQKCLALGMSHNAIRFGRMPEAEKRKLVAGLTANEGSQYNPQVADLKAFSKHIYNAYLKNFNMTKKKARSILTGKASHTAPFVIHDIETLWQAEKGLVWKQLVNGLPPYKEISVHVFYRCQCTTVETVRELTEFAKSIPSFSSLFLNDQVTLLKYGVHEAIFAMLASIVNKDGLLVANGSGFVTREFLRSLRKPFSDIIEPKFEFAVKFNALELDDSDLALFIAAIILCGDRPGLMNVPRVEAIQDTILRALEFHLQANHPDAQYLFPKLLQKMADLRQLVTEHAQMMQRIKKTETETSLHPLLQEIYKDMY

`Nc1cc(Cl)c(-c2cc(Cl)c(N)cc2Cl)cc1Cl`: the Potency entry in [1] was “inactive”. For the same compound, the Potency in [2] was 24.5 µM (active); in test [3], 43.6 µM (active) and 12.3 µM (active); in test [4] it was 38.9 µM (active); in test [5], 54.9 µM (active); in test [6], 49 µM (active); in [7] it was 54.9 µM (active). In addition, the Potency was 61.1 µM (active) in test [8]; 7.69 µM (active) and 7.7 µM (active) in [9]; 38.9 µM (active) and 54.9 µM (active) in test [10]; 17.4 µM (active) in test [11].

In the case of `CCc1ccc(C(c2ccc(CC)cc2)C(Cl)Cl)cc1`, the Potency result in [1], in test [2], in test [12], in test [13], in test [4] and in test [14] was “inactive” each time. Besides, the Potency entry in test [5], in test [6], in [15], in test [7], in test [8] and in test [9] was “inactive” each time. Also, the Potency entry in [10] and in test [17] was “inactive” each time. Moreover, the call in test [16] was inactive. The Potency in test [11] is 35.2 µM (active).

Take `CC(C)(C)c1ccc(O)c(C(C)(C)C)c1`: the Potency in [2] was 38.7 µM (active) and 49 µM (active); in [4], 54.9 µM (active); in test [6], 34.5 µM (active) and 30.9 µM (active); in [15], 24.4 µM (active) and 43.6 µM (active); in test [7], 54.7 µM (active) and 49 µM (active); in test [8], 54.3 µM (active). The Potency in test [9] is 43.1 µM (active) and inactive; in test [10], 34.5 µM (active); in test [11], 21.8 µM (active) and 24.5 µM (active). Besides, the Potency result in test [14] is “inactive”.

With `CCN1CCCC1CNC(=O)c1cc(S(=O)(=O)CC)c(N)cc1OC` (stereo not given), the Potency result in [1], in test [2], in [12], in test [3], in test [4] and in test [14] was “inactive” in each case. The Potency result in [5], in [6], in [15], in test [7], in test [8] and in test [9] was “inactive” each time. Also, the Potency result in [10], in [17] and in test [11] was “inactive” in each case. In addition, in test [16], the compound was classed as inactive.

On to `O=S(=O)(O)c1ccc2nc(-c3ccccc3)[nH]c2c1`, for which the Potency entry in test [1], in test [12], in test [18], in test [3], in test [13] and in [17] was “inactive” each time. Further, in test [11], the Potency entry is “inactive”. Moreover, the Potency in [4] is 7.39 µM (active); in test [6], 13.1 µM (active); in test [7], 46.6 µM (active). Also, in [16], the outcome was inactive.

Regarding `CC(=O)OCC1=C(C(=O)O)N2C(=O)[C@@H](NC(=O)Cc3cccs3)[C@H]2SC1`, the Potency result in test [2], in [18], in test [3], in test [13], in test [4] and in test [14] was “inactive” throughout. Moreover, the Potency entry in test [5], in test [6], in test [7], in [8], in test [9] and in [10] was “inactive” throughout. Besides, the Potency result in [17] and in test [11] was “inactive” each time. Moreover, the compound was called inactive in test [16].

Consider `Cc1cc(C(C)(C)C)c(O)c(C(C)(C)C)c1`, for which the Potency entry in test [1], in test [2], in test [12], in [18], in test [3] and in [13] was “inactive” throughout. The Potency result in [4], in test [6], in [15], in test [7], in test [8] and in [10] was “inactive” throughout. The Potency entry in test [17] and in [11] was “inactive” throughout. Also, the compound was classed as inactive in [16].

With `Cc1c2oc3c(C)ccc(C(=O)N[C@@H]4C(=O)N[C@H](C(C)C)C(=O)N5CCC[C@H]5C(=O)N(C)CC(=O)N(C)[C@@H](C(C)C)C(=O)O[C@@H]4C)c3nc-2c(C(=O)N[C@@H]2C(=O)N[C@H](C(C)C)C(=O)N3CCC[C@H]3C(=O)N(C)CC(=O)N(C)[C@@H](C(C)C)C(=O)O[C@@H]2C)c(N)c1=O` (I: T[dV]P[Sar][NMeV] / II: T[dV]P[Sar][NMeV]; ester I:1-I:C, II:1-II:C; linker I:N-II:N via Actinocin(9to1)), the Potency entry in [1], in test [4], in [14], in [15], in [10] and in test [11] was “inactive” in each case. In addition, the Potency was 1.7 nM (active) and 11.9 nM (active) in test [12]; 26.8 µM (active) and inactive in test [6]; 26.8 nM (active) and 107 nM (active) in test [7]; 59.4 nM (active) and 59.6 nM (active) in test [8]; 29.8 nM (active) and 188 nM (active) in test [9].
